High-throughput results (PubChem BioAssay)
Shown are actives, neighbours in structure and some others; about 17% of the full set was active somewhere.
TDP1 cell CPT: qHTS for Inhibitors of human tyrosyl-DNA phosphodiesterase 1 (TDP1): qHTS in cells in presence of CPT | chicken DT40 Tdp1-/-;hTDP1 cells + 20 nM CPT, ATP luminescence, 48 h | Potency, µM (series often up to 46.2 µM), most hits filed as inhibitors | hit rate 12% among 420,000; also: nearly all actives have a fitted effect of over 55% in size
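Chicken DT40 Tdp1-/- cells stably complemented with human TDP1 were seeded at 400 cells/well in medium containing 20 nM camptothecin, exposed to pin-transferred compounds, and grown at 37 °C for at least 48 hr. Viability was read as ATP luminescence.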
HepG2 tox: qHTS for Inhibitors of TGF-b: Cytotox Counterscreen; HepG2 CAGA-GFP viability, ATP luminescence, 18 h; Potency, µM (series often up to 46.1 µM), actives largely listed as cytotoxic; hit rate 0.76% among 410,000; AID 588856, 2011
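HepG2 CAGA-GFP cells (1000/well, DMEM with 1% FBS) received compound, then TGF-beta at 500 pg/mL final, and were incubated 18 hours at 37 degrees C. Viability was read by CellTiter-Glo luminescence. Media-only wells were set as complete cell-killing and DMSO as no toxicity.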
TDP1 cell noCPT: qHTS for Inhibitors of human tyrosyl-DNA phosphodiesterase 1 (TDP1): qHTS in cells in absence of CPT; hit rate 15% among 420,000; AID 686978, 2013; Potency, µM (doses to about 46.2 µM), usual class: inhibitors; DT40 Tdp1-/- hTDP1 cells, no CPT, ATP luminescence, 48 h; also: nearly all actives have a fitted effect of over 55% in size
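DT40 Tdp1-/-;hTDP1 cells, no CPT (DMSO vehicle only), 400 cells/well; compounds pin-transferred; ≥48 hr, 37 °C; CellTiter-Glo 30 min RT dark, luminescence read.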
HT1080-NT tox: qHTS for induction of synthetic lethality in tumor cells producing 2HG: qHTS for the HT-1080-NT fibrosarcoma cell line | hit rate 1.6% among 360,000 | Potency, µM (titrated, usually from 46.1 µM), usual class: cytotoxic | HT-1080-NT fibrosarcoma viability, CellTiter-Glo ATP luminescence, 48 h | AID 686970, 2013;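 also: NT is the 2HG producing partner of a matched IDH1 knockdown line; nearly all actives have a fitted effect of over 55% in size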
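Luminescent CellTiter-Glo readout after 48 hours of compound exposure at 37 degrees C defined viability of HT-1080-NT cells. Activity was normalized to DMSO wells and cell-free media wells; concentration-response curves were fitted and assigned curve classes.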
HT1080 IDH1KD tx: qHTS for induction of synthetic lethality in tumor cells producing 2HG: qHTS for the HT-1080-IDH1KD cell line. Potency, µM (titrated, usually from 46.1 µM), actives largely listed as cytotoxic. hit rate 2% among 360,000. HT-1080 IDH1 knockdown viability, ATP luminescence, 48 h
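HT-1080-IDH1KD cells (IDH1 knocked down), 750/well in RPMI with 5% FBS, treated with compound 48 h at 37 degrees C. Viability by CellTiter-Glo luminescence, normalised to DMSO and no-cell wells; concentration-response curves classed.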
TGFb SMAD3 inh: qHTS for Inhibitors of TGF-b; AID 588855, 2011; hit rate 1.2% among 410,000; HepG2 CAGA-GFP TGF-b/SMAD3 reporter, GFP fluorescence, 18 h; TGF-beta stimulated, 500 pg/mL final; Potency, µM (series often up to 46.1 µM), actives largely listed as inhibitors; also: nearly all actives have a fitted effect of over 65% in size
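Inhibition was scored as loss of TGF-beta-induced (500 pg/mL final, 18 hours, 37 degrees C) GFP in HEPG2 cells carrying a CAGA-GFP reporter, in DMEM with 1% FBS. Well GFP was summed per cell; Activity was normalised to unstimulated and stimulated DMSO wells, then concentration-response fitting.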
Hits are given with their value. Calls follow the shape of the dose curve; as a rule, active = well fitted curve in the direction sought with a large enough effect; inconclusive = small, poorly fitted or top-dose-only effect, or another doubt; inactive = no such curve, though single readings can be large; an effect the other way counts as inactive or inconclusive.

`CC(C)(C)c1cc(C(=S)N2CCN(CCO)CC2)cc(C(C)(C)C)c1O` gave TDP1 cell CPT inconclusive, HepG2 tox inactive, TDP1 cell noCPT inconclusive, HT1080-NT tox inactive, HT1080 IDH1KD tx inactive and TGFb SMAD3 inh inactive.
`O=C(Nc1nc2ccc(S(=O)(=O)N3CCCC3)cc2s1)c1ccccn1` gave TDP1 cell CPT 6.51µM, HepG2 tox inactive, TDP1 cell noCPT 2.91µM, HT1080-NT tox inactive, HT1080 IDH1KD tx inactive and TGFb SMAD3 inh inactive.
Screening COc1ccccc1NC(=O)Cn1c(=O)c(CNc2ccccc2)cc2cc(OC)c(OC)cc21 returned TDP1 cell CPT 5.17µM, HepG2 tox inactive, TDP1 cell noCPT 6.51µM and TGFb SMAD3 inh inactive.
Cc1ccc(NC(=O)C(=O)NCC(c2cccnc2)N2CCOCC2)cc1Cl (stereo not drawn) was read as TDP1 cell CPT inconclusive, HepG2 tox inactive, TDP1 cell noCPT inconclusive and TGFb SMAD3 inh inactive.
Screening Cc1ccc2c(CC(=O)Nc3ccc(S(=O)(=O)N4CCCCC4)cc3)coc2c1 returned TDP1 cell CPT inconclusive, HepG2 tox inactive, TDP1 cell noCPT inconclusive and TGFb SMAD3 inh inconclusive.
O=C(NCc1ccc2c(c1)OCO2)c1ccc2c(c1)N(Cc1c(F)cccc1Cl)C(=O)c1ccccc1S2 was read as TDP1 cell CPT inactive, HepG2 tox inactive, TDP1 cell noCPT inactive and TGFb SMAD3 inh inactive.
Screening COc1ccc(C(=O)Oc2c(CN3CCOCC3)cc(Cl)c3cccnc23)cc1 returned TDP1 cell CPT 8.2µM, HepG2 tox 7.9µM, TDP1 cell noCPT 5.8µM, HT1080-NT tox 21µM, HT1080 IDH1KD tx inconclusive and TGFb SMAD3 inh 10µM.
`CCc1ccc(NC(=O)c2cc3c(COC(C)=O)cnc(C)c3oc2=O)cc1` gave TDP1 cell CPT inconclusive, HepG2 tox inactive, TDP1 cell noCPT inconclusive and TGFb SMAD3 inh inactive.
For COc1cccc2sc(Nc3nc(-c4ccncc4)cs3)nc12 the results were TDP1 cell CPT 4.61µM, HepG2 tox inactive, TDP1 cell noCPT 2.91µM, HT1080-NT tox 2.31µM, HT1080 IDH1KD tx 2.31µM and TGFb SMAD3 inh inactive.
For COc1ccccc1CCC(=O)N(Cc1ccccc1)c1c(N)n(Cc2ccccc2)c(=O)[nH]c1=O the results were TDP1 cell CPT inconclusive, HepG2 tox inactive, TDP1 cell noCPT inconclusive, HT1080-NT tox inactive, HT1080 IDH1KD tx inactive and TGFb SMAD3 inh inactive.
Screening Cc1cccc2c1c(N=NC(N)=S)c(O)n2C1OC(CO)C(O)C(O)C1O (stereo not drawn) returned TDP1 cell CPT inactive, HepG2 tox inactive, TDP1 cell noCPT inactive, HT1080-NT tox inactive, HT1080 IDH1KD tx inactive and TGFb SMAD3 inh inactive.
CC(Oc1ccc(F)cc1)C(=O)Nc1cc(S(=O)(=O)N2CCCCC2)ccc1N1CCN(C)CC1 (stereo not drawn) was read as TDP1 cell CPT 23µM, HepG2 tox inactive, TDP1 cell noCPT inconclusive, HT1080-NT tox inactive, HT1080 IDH1KD tx inactive and TGFb SMAD3 inh inactive.
`Cc1ccc2nc(-c3cccnc3)c(Nc3ccccc3C)n2c1` gave TDP1 cell CPT 16µM, HepG2 tox inactive, TDP1 cell noCPT inconclusive, HT1080-NT tox inactive, HT1080 IDH1KD tx inactive and TGFb SMAD3 inh inactive.
CN1c2ccccc2C(O)=C(C(=S)Nc2ccccc2)S1(=O)=O was read as TDP1 cell CPT 18.4µM, HepG2 tox inactive, TDP1 cell noCPT 25.9µM, HT1080-NT tox inactive, HT1080 IDH1KD tx inactive and TGFb SMAD3 inh inactive.
